A selection: hits, their analogues and other compounds. The true share with any hit is near 11%.
VACV Venus inh – inhibitors of vaccinia virus (Venus reporter); Vaccinia virus Venus reporter expression, fluorescence; Potency, µM (series often up to 36.5 µM), most hits filed as inhibitors; hit rate 0.46% among 330,000; calls by dose curve; tested in A549 cells; note: nearly all actives have a fitted effect of over 30% in size
Pf growth 96h – P. falciparum growth inhibition at 96 hours; Potency, µM (series often up to 28.7 µM), hits mostly inhibitors; P. falciparum luciferase reporter growth, 96 h; hit rate 6.9% among 320,000
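Parasite growth measured via integrated firefly luciferase reporter in P. falciparum. Infected erythrocytes at 2% hematocrit, 0.05% parasitemia final were treated 96 hours at 37 C under 5% CO2, and luminescence was read.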
Pf growth 48h – P. falciparum growth inhibition at 48 hours (one generation); hit rate 5.9% among 310,000; Potency, µM (highest dose often 28.7 µM), most hits filed as inhibitors; P. falciparum luciferase growth in erythrocytes, 48 h
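Luciferase-expressing parasites in RBCs, 2% Hct / 0.1% parasitemia final; RPMI 1640 + 0.5% Albumax; 37 C, 5% CO2, one generation; luminescence read-out, lower signal = inhibition.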
HCV inhibitor – HCV inhibition; hit rate 3.4% among 340,000; Huh7.5.1 HCVcc-Cre infection, luciferase reporter, 44 h; Potency, µM (series often up to 41.8 µM), most hits filed as inhibitors
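Reporter virus HCVcc-Cre (~0.5 moi) infects cells exposed to compound; seeding density 1,000 cells/well with 4 h settling beforehand. Luminescence, 15 sec read, taken 44 h post-infection following a 15 min RT substrate incubation.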
VACV mCherry inh – inhibitors of vaccinia virus infection (mCherry reporter signal); Vaccinia virus mCherry reporter infection, fluorescence; Potency, µM (titrated, usually from 36.5 µM), most hits filed as inhibitors; hit rate 0.63% among 310,000; calls by dose curve; tested in A549 cells; note: nearly all actives have a fitted effect of over 35% in size
NS1 inh – influenza NS1 inhibition | Potency, µM (doses to about 46.1 µM) | hit rate 0.4% among 270,000 | AID 2326; calls by dose curve; note: actives are rising curves; nearly all actives have a fitted effect of over 50% in size
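A cell-based growth assay was used: compounds that relieve NS1-induced slow growth of budding yeast raise OD600. Assay medium was yeast nitrogen base with ammonium sulphate and -URA supplement, pH 6.0, with 2% galactose.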
A number is an active result; [ ] = remark or other dose. Unless noted, calls come from the whole dose curve; as a rule, active = well fitted inhibition curve with a large enough effect; inconclusive = small, poorly fitted or top-dose-only effect, or another doubt; inactive = no such curve, though single readings can be large or run the other way.

What do the screens show for `CC(=O)Nc1ccc(C(=O)OCC(=O)N(c2ccccc2)C2CCS(=O)(=O)C2)cc1` (configuration not stated)?
Pf growth 96h: inactive; Pf growth 48h: inactive; HCV inhibitor: inactive

What do the screens show for `COC(=O)C1=CN(c2ccc(Oc3ccccc3)cc2)C(N)=C(C#N)C1c1ccc(-c2ccccc2)cc1` (configuration not stated)?
VACV Venus inh: inactive; VACV mCherry inh: inactive

How did O=C(NCCc1ccccc1)Nc1cccc(Cl)c1 do in these assays?
VACV Venus inh: inactive; Pf growth 96h: 2.9µM; Pf growth 48h: inactive; HCV inhibitor: inactive; VACV mCherry inh: inactive; NS1 inh: inactive

What do the screens show for `Cc1cnc(SCc2ccccn2)nc1C1CCCN(C(=O)c2cccc(-c3cccc(F)c3)c2)C1` (configuration not stated)?
VACV Venus inh: inconclusive; VACV mCherry inh: 10µM

What do the screens show for `COC(=O)c1sc2cccc(F)c2c1S(=O)(=O)Nc1cc(C)c(Cl)cc1OC`?
VACV Venus inh: inactive; VACV mCherry inh: inactive

What do the screens show for `CC(=O)Nc1ccc(OCC(=O)c2cc(C)ccc2C)cc1`?
VACV Venus inh: inactive; Pf growth 96h: 9.3µM; HCV inhibitor: inactive; VACV mCherry inh: inactive; NS1 inh: inactive

How did COc1ccc2[nH]c(C(=O)N/N=C/c3ccc(O)cc3O)cc2c1 do in these assays?
VACV Venus inh: inconclusive; Pf growth 96h: inconclusive; Pf growth 48h: 6.6µM; HCV inhibitor: inconclusive; VACV mCherry inh: inconclusive; NS1 inh: inactive

How did N#CC1=C(N)S[C@H](C(=O)C23CC4CC(CC(C4)C2)C3)[C@H]1c1ccncc1 do in these assays?
VACV Venus inh: inactive; Pf growth 96h: 4.7µM; Pf growth 48h: 10µM; HCV inhibitor: inactive; NS1 inh: inactive

How did COc1ccccc1N1CCN(C(=O)c2sc3nc(C)nc(N4CCN(c5ccccn5)CC4)c3c2C)CC1 do in these assays?
VACV Venus inh: inconclusive; Pf growth 96h: inactive; Pf growth 48h: inconclusive; HCV inhibitor: inconclusive; VACV mCherry inh: inconclusive; NS1 inh: inactive

How did Cc1ccc2cc(CN(Cc3ccc(F)cc3)Cc3nnnn3C3CCCC3)c(=O)[nH]c2c1 do in these assays?
VACV Venus inh: inactive; Pf growth 96h: inactive; Pf growth 48h: 3.7µM; HCV inhibitor: inactive; VACV mCherry inh: inconclusive; NS1 inh: inactive

Results for COc1ccc(C2SCCN2C(=S)Nc2ccc(Cl)cc2)cc1 (configuration not stated) ?
VACV Venus inh: inactive; Pf growth 96h: inconclusive; Pf growth 48h: inconclusive; HCV inhibitor: inconclusive; VACV mCherry inh: inactive; NS1 inh: inactive

Results for Cc1ccc(S(=O)(=O)NC(=S)c2ccccc2)cc1 ?
VACV Venus inh: inactive; HCV inhibitor: inactive; VACV mCherry inh: inactive

Results for Cc1cccc2c(C(=O)N3CCCCC3)cc(-c3ccccc3)nc12 ?
VACV Venus inh: inactive; Pf growth 96h: inactive; Pf growth 48h: 9.28µM; HCV inhibitor: inconclusive; VACV mCherry inh: inactive; NS1 inh: inactive

How did COc1ccc(C2c3ccc4ccccc4c3Oc3ncn(CCO)c(=N)c32)cc1OC (configuration not stated) do in these assays?
VACV Venus inh: inconclusive; Pf growth 96h: inconclusive; Pf growth 48h: 10.4µM; HCV inhibitor: 10µM; VACV mCherry inh: inactive; NS1 inh: inactive

How did CC1(C)CC(=O)C2=C(C1)Oc1ncn(CCCO)c(=N)c1C2c1ccccc1 (configuration not stated) do in these assays?
VACV Venus inh: inactive; Pf growth 96h: inactive; Pf growth 48h: inactive; HCV inhibitor: inactive; VACV mCherry inh: inactive; NS1 inh: inactive

What do the screens show for `Cc1cccc(NC(=O)Nc2ccc3c(c2)N(C)C(=O)CS3)n1`?
VACV Venus inh: inactive; Pf growth 96h: 10.4µM; HCV inhibitor: inactive; VACV mCherry inh: inconclusive; NS1 inh: inactive

How did COc1cc(CN(C)CC2CCCN(CCc3ccccc3F)C2)cc(Cl)c1OC (configuration not stated) do in these assays?
VACV Venus inh: inactive; Pf growth 96h: 9.28µM; Pf growth 48h: 13.1µM; HCV inhibitor: inconclusive; VACV mCherry inh: inactive; NS1 inh: inactive

How did Cc1ccc(CSC2=Nc3ccccc3C3=NC(CC(=O)NCc4ccco4)C(=O)N23)cc1 (configuration not stated) do in these assays?
Pf growth 48h: 1.3µM; HCV inhibitor: inconclusive; NS1 inh: inactive

What do the screens show for `CN(C)c1ccc(C(=S)Nc2ccccc2)cc1`?
VACV Venus inh: inactive; Pf growth 96h: inactive; Pf growth 48h: inactive; HCV inhibitor: inactive; VACV mCherry inh: inconclusive; NS1 inh: inactive

How did Cc1ccc(C)c(OCCCNC2CCCC2)c1C do in these assays?
VACV Venus inh: inactive; Pf growth 96h: inconclusive; Pf growth 48h: 12µM; HCV inhibitor: inactive; VACV mCherry inh: inactive

Results for CC1=NN(c2ccccc2)C(=O)/C1=C\C=C1/N(C)c2ccccc2C1(C)C ?
VACV Venus inh: inactive; Pf growth 96h: inconclusive; Pf growth 48h: inconclusive; HCV inhibitor: inconclusive; VACV mCherry inh: inactive; NS1 inh: inactive

How did Cc1ccc(-n2nc3c(=O)n(CCCC(=O)NCCc4ccccc4Cl)nc(C)c3c2C)cc1 do in these assays?
VACV Venus inh: inactive; VACV mCherry inh: inactive

How did Cc1c(C(=O)NCc2ccccn2)oc2ccc(S(=O)(=O)N3CCOCC3)cc12 do in these assays?
VACV Venus inh: inactive; Pf growth 96h: inactive; Pf growth 48h: inactive; HCV inhibitor: inactive; VACV mCherry inh: inactive; NS1 inh: inactive

How did C[C@@H]1CN([C@@H](C)CO)C(=O)c2cc(NC(=O)C3CCCCC3)ccc2O[C@@H](C)CCCCO[C@H]1CN(C)S(=O)(=O)c1ccc(Cl)cc1 do in these assays?
VACV Venus inh: inactive; VACV mCherry inh: inactive

Results for CC(NCc1ccc(Cl)cc1Cl)C(O)c1ccccc1 (configuration not stated) ?
VACV Venus inh: inactive; Pf growth 96h: 1.47µM; Pf growth 48h: 1.04µM; HCV inhibitor: inactive; VACV mCherry inh: inactive; NS1 inh: inactive

How did CCc1ccc(NC(=O)c2ccc3c(=O)n4c(nc3c2)CCCCC4)cc1 do in these assays?
VACV Venus inh: inactive[7.34 µM]; Pf growth 96h: inactive; Pf growth 48h: inconclusive; HCV inhibitor: 10µM; VACV mCherry inh: inactive[7.34 µM]; NS1 inh: inactive

Results for O=C(CSc1ccc(F)cc1)Nc1nnc(-c2ccco2)o1 ?
VACV Venus inh: inactive; Pf growth 96h: inconclusive; Pf growth 48h: inactive; HCV inhibitor: inactive; VACV mCherry inh: inactive

What do the screens show for `ClCC1CO1` (configuration not stated)?
Pf growth 96h: inactive; Pf growth 48h: inactive

How did O=C(Nc1cccc2ncccc12)c1ccc(Cl)cc1 do in these assays?
VACV Venus inh: inactive; Pf growth 96h: 6.6µM; Pf growth 48h: inconclusive; HCV inhibitor: inactive; VACV mCherry inh: inactive; NS1 inh: inactive

What do the screens show for `Cc1cc(C)c(NC(=O)CN(C2CCCCC2)C2CCCCC2)c(C)c1`?
VACV Venus inh: inactive; Pf growth 48h: inconclusive; HCV inhibitor: inconclusive; VACV mCherry inh: inactive; NS1 inh: inactive

Results for Cc1nc2sc(C(N)=O)c(N)c2c2c1CCCC2 ?
VACV Venus inh: inconclusive; Pf growth 96h: inactive; Pf growth 48h: inactive; HCV inhibitor: inactive; VACV mCherry inh: inconclusive; NS1 inh: inactive

Bioassay records as filed in PubChem BioAssay.
